Source: PubChem BioAssay (NCI)
This is part of a sample that, as a whole, favours compounds with a hit. Of some 83,000 tested, about 20% had one in any assay.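 96-well plates, one dose, 48 hours. Percent growth reported; active if below 10.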 Unmarked numbers belong to inactive results. The source made the active and inactive calls.

How the values were obtained:
Assay in all cases: NCI-60 one-dose screen, 48 h (100 = growth as untreated, 0 = no growth, -100 = all killed)
Conditions in all cases: 10 µM
[1] = system: T-47D breast
[2] = system: BT-549 breast
[3] = system: MDA-MB-435 melanoma
[4] = system: SW-620 colon
[5] = system: MCF7 breast
[6] = system: HCT-116 colon
[7] = system: HCC-2998 colon
[8] = system: KM12 colon
[9] = system: MDA-MB-468 breast

SMILES | growth [1] | growth [2] | growth [3] | growth [4] | growth [5] | growth [6] | growth [7] | growth [8] | growth [9]
O=c1c2ccccc2nc(COc2ccccc2)n1/N=C/c1ccc(F)cc1 | 57.4% | 94.7% | 86.2% | 93.2% | 80.4% | 75.3% | 104% | 93.5% | 78%
CN1CCCN(Cc2ccc(C(=O)Nc3cccc(Nc4ccc5cc(O)ccc5n4)c3)cc2C(F)(F)F)CC1 | 88.7% | 98% | 37.9% | -25.8% (active) | -22.8% (active) | 3.55% (active) | -15.1% (active) | 25.8% | 5.76% (active)
CC(C)C(=O)Nc1ccc(C(=O)NC(=S)Nc2ccc(C(=O)O)cc2)cc1 | 98.9% | 79.5% | 102% | 107% | 99.9% | 104% | 110% | 106% | 96%
CCCCCCCCCCCCCCCCCCCC(=O)NCCc1c[nH]c2ccc(O)cc12 | 103% | 32.3% | 112% | 112% | 84.9% | 83.3% | 114% | 88.5% | 128%
COc1ccc(-c2cc(C(=O)N=Nc3c(O)[nH]c4ccc(F)cc34)c3ccccc3n2)cc1 | 75.9% | 86.3% | 65.2% | 41.1% | 23.6% | 39.7% | 91.1% | 81.3% | 44.2%
Cc1ccc(C(C)C)cc1NC(=O)c1ccccc1N(C)C | 57.1% | 102% | 95% | 106% | 82.8% | 68.3% | 96.7% | 86.7% | 71.9%
COc1ccc(C(=O)/C=C/c2cc(C(F)(F)F)cc(C(F)(F)F)c2)cc1S(N)(=O)=O | -59.8% (active) | -65.8% (active) | -69.2% (active) | -58% (active) | -72.5% (active) | -59.1% (active) | -98.3% (active) | -75.4% (active) | -95.2% (active)
O=C(CSc1nnc(-c2c[nH]c3ccccc23)n1-c1ccccc1)c1ccccc1 | 83.5% | 62.2% | 87.2% | 76.1% | 36.2% | 38% | 83.1% | 69.5% | 77.2%
O=C(c1ccc(Cl)cc1)C1[C@H](c2ccccc2Br)[C@@H](c2ccccc2)NC12C(=O)Nc1ccc(Br)cc12 (some centres not stated) | 21.3% | 54.8% | -39.7% (active) | 7.29% (active) | -2.68% (active) | 3.99% (active) | -13.2% (active) | 11.8% | -39.8% (active)
Cc1ccc2nc3c(nc2c1)c1cc(I)ccc1n3CCN(C)C | 44.8% | 60.2% | 13.7% | 15.9% | -4.43% (active) | 9.81% (active) | -15.6% (active) | 21.1% | 5.08% (active)
CCN1CCN(Cc2ccc(C(=O)Nc3cccc(-c4cn(-c5ccc6oc(=O)ccc6c5)nn4)c3)cc2C(F)(F)F)CC1 | 82.9% | -79.2% (active) | -100% (active) | -100% (active) | -100% (active) | -100% (active) | -100% (active) | -100% (active) | -82.4% (active)
Cc1ccc(/C(CSc2nnc(-c3c[nH]c4ccccc34)n2-c2ccccc2)=N/O)cc1 | -47.3% (active) | -75.5% (active) | -100% (active) | -80.4% (active) | -55% (active) | 2.62% (active) | -41.9% (active) | 50.2% | -88.8% (active)
C=C(C)[C@@H]1CC[C@]2(COP(=O)(OCC)OCC)CC[C@]3(C)[C@H](CC[C@@H]4[C@@](C)(CCCN)[C@H](C(=C)C)CC[C@]43C)[C@@H]12 | 19% | -8.75% (active) | 14.3% | 12.4% | 6.11% (active) | -31.4% (active) | 10.7% | 16.8% | 5.69% (active)
